From PubChem BioAssay (NCI)
Compounds without any hit were thinned out: in the full panel of roughly 79,000, 15% have a hit. The source made the active and inactive calls. Rule as the data show it: active = growth inhibition above about 70%; inactive = the rest.

Legend:
[1] = NCI Yeast Anticancer Drug Screen. Data for the wt1 strain (AID 149);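 also: 0% = growth of vehicle-treated wt1 cultures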; conditions: S. cerevisiae wt1 strain (SPY 50644) growth inhibition, stronger effect = higher value
How it was run: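 Yeast wt1 strain exposed to compounds; growth inhibition measured relative to vehicle-treated controls.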

[2] = NCI Yeast Anticancer Drug Screen. Data for the rad50EPP+ strain (AID 151);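 also: 0% = growth of vehicle-treated control cultures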; conditions: S. cerevisiae rad50 mutant strain, stronger effect = higher value
How it was run: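 Yeast strain carrying rad50 alteration (rad50EPP+) exposed to compounds; growth inhibition measured relative to vehicle-treated controls.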

[3] = NCI Yeast Anticancer Drug Screen. Data for the rad50 strain (AID 155);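 also: 0% = growth of vehicle-only cultures of the same strain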; conditions: S. cerevisiae rad50 strain growth inhibition, stronger effect = higher value
How it was run: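 Yeast carrying a defined DNA repair defect were exposed to test compounds, and growth was compared with vehicle-treated controls to give percent inhibition.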

[4] = NCI Yeast Anticancer Drug Screen. Data for the mec2-1 strain (AID 157); conditions: S. cerevisiae mec2-1 strain, stronger effect = higher value
How it was run: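 mec2-1 yeast strain, carrying an alteration in DNA damage repair or cell cycle control, was exposed to compounds; growth inhibition was measured relative to vehicle-treated controls.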

[5] = NCI Yeast Anticancer Drug Screen. Data for the rad14 strain (AID 159);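 also: 0% = growth of vehicle-treated control cultures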; conditions: S. cerevisiae rad14 strain growth inhibition, stronger effect = higher value
How it was run: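 Yeast cells carrying a defined DNA-repair defect were exposed to compounds, and growth inhibition was calculated relative to vehicle-treated control cultures.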

[6] = NCI Yeast Anticancer Drug Screen. Data for the sgs1 mgt1 strain (AID 161);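 also: 0% = growth of cultures given vehicle only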; conditions: S. cerevisiae sgs1 mgt1 strain, stronger effect = higher value
How it was run: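 This yeast growth screen uses a strain with defined DNA-repair lesions; compound-treated growth is compared with vehicle-treated growth.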

[7] = NCI Yeast Anticancer Drug Screen. Data for the CLN2oe strain (AID 163);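 also: 0% = growth of vehicle-only control cultures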; conditions: S. cerevisiae CLN2oe strain, stronger effect = higher value
How it was run: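 Yeast cells carrying a defined cell-cycle control alteration were exposed to test compounds. Growth inhibition was scored against vehicle-treated control cultures.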

[8] = NCI Yeast Anticancer Drug Screen. Data for the cln2 rad14 strain (AID 165);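 also: 0% = growth equal to vehicle treated cultures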; conditions: S. cerevisiae cln2 rad14 strain, stronger effect = higher value
How it was run: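 Yeast carrying cln2 and rad14 alterations (cell cycle control and DNA damage repair) were exposed to compounds. Growth inhibition was measured against vehicle-treated controls.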

[9] = NCI Yeast Anticancer Drug Screen. Data for the bub3 strain (AID 167); conditions: S. cerevisiae bub3 mutant strain, stronger effect = higher value
How it was run: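 Compounds were applied to a genetically altered yeast strain carrying a cell-cycle control defect. Growth inhibition was scored against vehicle-treated controls.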

[10] = NCI Yeast Anticancer Drug Screen. Data for the wt2 strain (AID 169);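 also: 0% = growth of vehicle-treated yeast cultures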; conditions: S. cerevisiae wt2 strain growth inhibition, stronger effect = higher value
How it was run: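 Yeast cells were exposed to test compounds, and growth inhibition was measured relative to vehicle-treated controls.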

[11] = NCI Yeast Anticancer Drug Screen. Data for the mlh1 strain (AID 171);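 also: 0% = growth of vehicle-treated control cultures of the same strain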; conditions: S. cerevisiae mlh1 strain growth inhibition, stronger effect = higher value
How it was run: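 Yeast carrying a defined genetic alteration in DNA damage repair or cell cycle control were exposed to test compounds. Growth inhibition was measured relative to vehicle-treated controls.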

[12] = NCI Yeast Anticancer Drug Screen. Data for the sgs1 strain (AID 173);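 also: 0% = growth of vehicle-only control cultures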; conditions: S. cerevisiae sgs1 mutant, stronger effect = higher value
How it was run: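 Yeast mutant strains carrying defined defects in DNA damage repair or cell cycle control were exposed to test compounds. Growth inhibition was scored against vehicle-treated controls.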

[13] = NCI Yeast Anticancer Drug Screen. Data for the mlh1 rad18 strain (AID 175); conditions: S. cerevisiae mlh1 rad18 strain growth inhibition, stronger effect = higher value
How it was run: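 Growth inhibition of the yeast strain was measured after compound exposure and expressed relative to vehicle-treated controls. The strain carries defined defects in DNA damage repair.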

[14] = NCI Yeast Anticancer Drug Screen. Data for the rad18 strain (AID 177); conditions: S. cerevisiae rad18 mutant growth inhibition, stronger effect = higher value
How it was run: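 Yeast carrying a defined DNA damage repair alteration were exposed to compounds. Growth inhibition was expressed relative to vehicle-treated controls.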

[15] = at 5.0 µM (retest, dose inferred, filed as 0.5)
[16] = at 50.0 µM (retest, dose inferred, filed as 5.0)

Measured: growth inhibition

CC(=O)CC[N+](C)(C)C
active: [3]; [16] 100% | [13]; [16] 80%
inactive: [1]; at 1.2 µM 0% | [1]; at 3.7 µM 11% | [1]; at 11.0 µM 2% | [1]; at 33.0 µM -5% | [1]; at 100.0 µM 2% | [2]; at 1.2 µM -7% | [2]; at 3.7 µM 4% | [2]; at 11.0 µM -4% | [2]; at 33.0 µM -15% | [2]; at 100.0 µM 7% | [3]; at 1.2 µM -14% | [3]; at 3.7 µM -9% | [3]; [15] 31% | [3]; at 11.0 µM -4% | [3]; at 33.0 µM -14% | [3]; at 50.0 µM 0.7% | [3]; at 100.0 µM -13% | [4]; at 1.2 µM 4% | [4]; at 3.7 µM -3% | [4]; [15] 22% | [4]; at 11.0 µM -1% | [4]; at 33.0 µM -7% | [4]; [16] 59% | [4]; at 50.0 µM -22.7% | [4]; at 100.0 µM 4% | [5]; at 1.2 µM 5% | [5]; at 3.7 µM 6% | [5]; at 11.0 µM -5% | [5]; at 33.0 µM 0% | [5]; at 100.0 µM -2% | [6]; [15] 13% | [6]; [16] 51% | [6]; at 50.0 µM -30.9% | [7]; at 1.2 µM 17% | [7]; at 3.7 µM 28% | [7]; at 11.0 µM 31% | [7]; at 33.0 µM 31% | [7]; at 100.0 µM 36% | [8]; [15] 25% | [8]; [16] 30% | [8]; at 50.0 µM -41.7% | [9]; at 1.2 µM 12% | [9]; at 3.7 µM 16% | [9]; [15] 20% | [9]; at 11.0 µM 16% | [9]; at 33.0 µM 13% | [9]; [16] 14% | [9]; at 50.0 µM -24.3% | [9]; at 100.0 µM 27% | [10]; at 1.2 µM -22% | [10]; at 3.7 µM -1% | [10]; at 11.0 µM -25% | [10]; at 33.0 µM -31% | [10]; at 100.0 µM -30% | [11]; at 1.2 µM -13% | [11]; at 3.7 µM -6% | [11]; at 11.0 µM -11% | [11]; at 33.0 µM -9% | [11]; at 100.0 µM -22% | [12]; at 1.2 µM -8% | [12]; at 3.7 µM -12% | [12]; at 11.0 µM 3% | [12]; at 33.0 µM 3% | [12]; at 100.0 µM 23% | [13]; [15] 26% | [13]; at 50.0 µM 41.9% | [14]; at 1.2 µM -20% | [14]; at 3.7 µM -11% | [14]; at 11.0 µM 14% | [14]; at 33.0 µM -2% | [14]; at 100.0 µM -10%

Cc1ccc2c(/C=C/c3ccc(N(C)C)cc3)ccnc2c1C
inactive: [1]; at 1.2 µM -44% | [1]; at 3.7 µM -45% | [1]; at 11.0 µM -44% | [1]; at 33.0 µM -39% | [1]; at 100.0 µM 59% | [2]; at 1.2 µM -22% | [2]; at 3.7 µM -30% | [2]; at 11.0 µM -15% | [2]; at 33.0 µM 22% | [2]; at 100.0 µM 41% | [3]; at 1.2 µM -15% | [3]; at 3.7 µM -41% | [3]; [15] 9% | [3]; at 11.0 µM -20% | [3]; at 33.0 µM 14% | [3]; [16] 35% | [3]; at 100.0 µM 67% | [4]; at 1.2 µM -27% | [4]; at 3.7 µM -33% | [4]; [15] -7% | [4]; at 11.0 µM -42% | [4]; at 33.0 µM -16% | [4]; [16] 21% | [4]; at 100.0 µM 58% | [5]; at 1.2 µM -25% | [5]; at 3.7 µM -11% | [5]; at 11.0 µM -11% | [5]; at 33.0 µM -6% | [6]; [15] 33% | [7]; at 1.2 µM 26% | [7]; at 3.7 µM 34% | [7]; at 11.0 µM 26% | [7]; at 33.0 µM 39% | [8]; [15] 22% | [8]; [16] 61% | [8]; at 50.0 µM 29.9% | [9]; at 1.2 µM -8% | [9]; at 3.7 µM 7% | [9]; [15] 43% | [9]; at 11.0 µM 28% | [9]; at 33.0 µM 58% | [10]; at 1.2 µM -12% | [10]; at 3.7 µM -45% | [10]; at 11.0 µM -4% | [10]; at 33.0 µM 63% | [11]; at 1.2 µM -13% | [11]; at 3.7 µM -28% | [11]; at 11.0 µM -19% | [11]; at 33.0 µM 54% | [12]; at 1.2 µM -26% | [12]; at 3.7 µM -51% | [12]; at 11.0 µM -4% | [13]; [15] 1% | [13]; [16] 14% | [14]; at 1.2 µM 1% | [14]; at 3.7 µM -9% | [14]; at 11.0 µM -12% | [14]; at 33.0 µM 29% | [14]; at 100.0 µM 65%
active: [3]; at 50.0 µM 71.4% | [4]; at 50.0 µM 84.8% | [5]; at 100.0 µM 77% | [6]; [16] 87% | [6]; at 50.0 µM 86.5% | [7]; at 100.0 µM 71% | [9]; [16] 81% | [9]; at 50.0 µM 79.5% | [9]; at 100.0 µM 84% | [10]; at 100.0 µM 86% | [11]; at 100.0 µM 87% | [12]; at 33.0 µM 82% | [12]; at 100.0 µM 87% | [13]; at 50.0 µM 81.8%
